Screening results as filed in PubChem.
Only some compounds are listed: those with a hit (about 7.5% of all), similar ones and a draw of the others.
Luc counter: blocks Kinase-Glo luciferase, a counter-screen artifact | 0.28% of 200,000 active | Q27757 | Potency, µM (top dose mostly 38.3 µM), without a hit: at the highest dose activity change, negative = inhibition, actives largely listed as inhibitors | Kinase-Glo luciferase, ATP luminescence, 8 min; also: % is scaled to controls: 0 for no effect and ±100 for the full control effect; nearly all actives have a fitted effect of over 60% in size
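Kinase-Glo luciferase light output from ATP and luciferin was measured with 10 uM ATP, within the enzyme's linear range. Buffer: 50 mM imidazole pH 7.2, 50 mM KCl, 7 mM MgCl2, 0.01% Tween 20, 0.05% BSA; luminescence read after 8 min at ambient temperature.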
ELG1 genotoxic: genotoxicity induction in ELG1-luciferase HEK293T cells; HEK293T ELG1-luciferase reporter, luminescence, 16 h; Potency, µM (series often up to 46 µM), for inactives: at the top dose activity change, positive = activation, actives largely listed as activators; 1.3% of 330,000 active; also: % of control where 0% means no effect; nearly all actives have a fitted effect of over 60% in size
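Step 1: seed 2,000 HEK293T ELG1-luciferase cells per well. Step 2: add compound or DMSO, incubate 16 hr at 37 °C. Step 3: ONE-Glo, 30 min at room temperature, read luminescence.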
SMN2 splice enh: SMN2 splice variant enhancement; Potency, µM (titrated, usually from 46.1 µM), inactives show at the top dose activity change, positive = activation, actives largely listed as activators; AID 1458; HEK293 SMN2-luciferase splicing reporter, luminescence, 30-36 h; 2.8% of 210,000 active; also: % of control where 0% means no effect; nearly all actives have a fitted effect of over 55% in size
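qHTS luciferase splicing reporter: luminescence rises when SMN2 exon 7 is included in transfected HEK293 cells. Compound exposure lasted 30-36 h at 37C, with 4.5 mM final sodium butyrate as control, followed by a ONE-Glo read.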
NPC1 prom act: NPC1 promoter activation; 2.4% of 320,000 active; Huh7 NPC1 promoter luciferase reporter, 24 h; Potency, µM (titrated, usually from 9.22 µM), for inactives: at the top dose activation, most hits filed as activators; AID 485313; also: % of control where 0% means no effect; nearly all actives have a fitted effect of over 60% in size
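Huh7 reporter cells (NPC1 promoter driving luciferase) are dosed with compound for 24 h at 37 °C, 5% CO2; luciferase detection reagent is then added and luminescence measured after 10 min at ambient temperature.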
FLuc counter: counter-screen for miR-21 project: firefly luciferase inhibitors or activators; P08659; purified FLuc, Km substrates, luminescence inhibition; Potency, µM (series often up to 57.5 µM), for the others: top-dose activity change, negative = inhibition, hits mostly inhibitors; 6.9% of 360,000 active; AID 588342;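 also: plate controls were vehicle for no effect and reference inhibitor for full effect; nearly all actives have a fitted effect of over 55% in size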
Target sequence (P08659 whole entry, looked up): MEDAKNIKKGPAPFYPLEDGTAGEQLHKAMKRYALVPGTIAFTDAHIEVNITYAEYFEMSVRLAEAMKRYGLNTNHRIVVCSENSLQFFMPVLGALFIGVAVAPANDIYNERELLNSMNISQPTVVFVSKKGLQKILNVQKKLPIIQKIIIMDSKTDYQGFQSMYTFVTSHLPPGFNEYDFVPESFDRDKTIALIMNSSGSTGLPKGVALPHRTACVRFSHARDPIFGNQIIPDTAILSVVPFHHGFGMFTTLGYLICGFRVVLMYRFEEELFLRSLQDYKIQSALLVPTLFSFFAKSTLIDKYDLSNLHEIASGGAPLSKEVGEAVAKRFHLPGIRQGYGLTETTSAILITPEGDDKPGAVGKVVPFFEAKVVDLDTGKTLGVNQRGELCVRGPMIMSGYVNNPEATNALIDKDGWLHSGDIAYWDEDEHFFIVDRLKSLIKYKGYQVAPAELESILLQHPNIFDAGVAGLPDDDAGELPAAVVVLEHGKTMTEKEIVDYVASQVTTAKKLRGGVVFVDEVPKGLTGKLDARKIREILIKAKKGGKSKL
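Biochemical qHTS of compounds, final roughly 60 µM downward over six points, against 10 nM purified firefly luciferase using Km concentrations of substrates (10 uM D-luciferin, 10 uM ATP) in Tris acetate pH 7.5 buffer; luminescence output.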
Rab9 promoter act: activates the Rab9 promoter; Huh7 Rab9 promoter-luciferase reporter, luminescence, 24 h; Potency, µM (highest dose often 9.22 µM), for inactives: top-dose activation, negative = inhibition, usual class: activators; 2.8% of 320,000 active; AID 485297; also: % of control where 0% means no effect; nearly all actives have a fitted effect of over 60% in size
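Quantitative HTS format; Huh7 Rab9-luciferase reporter cells (1500/well) receive compound 2 h post-plating, incubate 24 h at 37 °C, then get luciferase reagent for 10 min before luminescence reading.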
Starred values were filed as active, the others as inactive; [ ] = another dose, or the depositor's remark. Calls follow the shape of the dose curve; as a rule, active = well fitted curve in the direction sought with a large enough effect; inconclusive = small, poorly fitted or top-dose-only effect, or another doubt; inactive = no such curve, though single readings can be large; an effect the other way counts as inactive or inconclusive. Potency is read from the fitted curve at half-maximal effect.

Results for O=C1/C(=C/c2cccnc2)N=C2CCCCCN12 ?
Luc counter: -2.8%; ELG1 genotoxic: 0.3%; SMN2 splice enh: 3.9%; NPC1 prom act: 0.9%; FLuc counter: -7.7%; Rab9 promoter act: -1.3%

What do the screens show for `Cc1ccc(/C=C/C(=O)Nc2cc(S(N)(=O)=O)ccc2O)cc1`?
Luc counter: -2.3%; ELG1 genotoxic: 0.9%; SMN2 splice enh: 2.2%; NPC1 prom act: 4.4%; FLuc counter: 15.1µM*; Rab9 promoter act: 17.2%

How did O=C(NCc1ccc(F)cc1)c1ccc(CSCc2cccc(Cl)c2)o1 do in these assays?
FLuc counter: -15.6%

What do the screens show for `Cc1ccc(N=C/C(C(=O)C(F)(F)F)=C(\O)c2ccco2)cc1Cl`?
ELG1 genotoxic: inconclusive; NPC1 prom act: 2.0%; FLuc counter: 9.53µM*; Rab9 promoter act: 0.4%

Results for COc1ccc(/C=C2\SC(=S)N(CC(=O)Nc3nnc(C)s3)C2=O)cc1 ?
Luc counter: -2.6%; ELG1 genotoxic: -2.7%; SMN2 splice enh: -8.6%; NPC1 prom act: -0.8%; FLuc counter: -18.5%; Rab9 promoter act: -1.8%

What do the screens show for `CCOC(=O)Nc1ccc(C(=O)/C=C/c2ccccc2)cc1`?
ELG1 genotoxic: 7.0%; NPC1 prom act: 16.9%; FLuc counter: 16.9µM*; Rab9 promoter act: -49.0%

Results for CCS(=O)(=O)c1ccc(O)c(NC(=O)/C=C/c2ccc(Cl)cc2)c1 ?
ELG1 genotoxic: -3.9%; NPC1 prom act: 0.0%; FLuc counter: inconclusive; Rab9 promoter act: -2.4%

What do the screens show for `O=C(Nc1cccc(C(=O)N2CCN(c3ccc(Cl)cc3)CC2)c1)c1nsc2ccccc12`?
FLuc counter: 1.2µM*

What do the screens show for `O=C1N=C(N2CCN(c3ccccc3)CC2)S/C1=C/c1cccs1`?
Luc counter: -1.6%; ELG1 genotoxic: -4.7%; SMN2 splice enh: 4.1%; NPC1 prom act: 7.4%; FLuc counter: inconclusive; Rab9 promoter act: 2.7%

How did Cc1ccc(NC(=O)Cn2nnc3ccccc32)cc1 do in these assays?
Luc counter: -0.4%; ELG1 genotoxic: inconclusive; NPC1 prom act: inconclusive; FLuc counter: 16.9µM*; Rab9 promoter act: 3.55µM*

Results for CC(=O)Nc1cccc(-c2cn3ccc(C)cc3n2)c1 ?
Luc counter: -28.3%; ELG1 genotoxic: inconclusive; NPC1 prom act: 3.16µM*; FLuc counter: 4.26µM*; Rab9 promoter act: 1.58µM*

Results for CN(C)C(=O)c1cc(C(=O)c2ccc(Cl)cc2Cl)c[nH]1 ?
ELG1 genotoxic: 15.4%; NPC1 prom act: inconclusive; FLuc counter: 15.1µM*; Rab9 promoter act: inconclusive

Results for Cc1ccc(OCc2cnc(Cl)s2)c(C)c1 ?
Luc counter: -1.0%; ELG1 genotoxic: 19.2%; SMN2 splice enh: -0.1%; NPC1 prom act: 3.9%; FLuc counter: 10.7µM*; Rab9 promoter act: -0.1%

What do the screens show for `COc1ccc(C)cc1NC(=O)Cc1c(C(=O)O)c(C)cn1C`?
FLuc counter: -19.4%

What do the screens show for `Cc1c(N=C/C=C/c2ccccc2)cnn1C`?
Luc counter: 0.3%; ELG1 genotoxic: 2.4%; SMN2 splice enh: -9.7%; NPC1 prom act: 1.1%; FLuc counter: 6.75µM*; Rab9 promoter act: 1.6%

What do the screens show for `Cc1cc(C)c(NC(=O)c2cc3c(=O)n4ccccc4nc3n2C)c(C)c1`?
FLuc counter: -2.8%

How did Cc1cc(=O)n(CCc2ccccc2)c(O)c1C#N do in these assays?
Luc counter: -0.9%; ELG1 genotoxic: 2.7%; SMN2 splice enh: 1.0%; NPC1 prom act: 20.3%; FLuc counter: 13.5µM*; Rab9 promoter act: inconclusive

How did Cc1nc(NC(=O)/C=C/c2ccc(Cl)cc2Cl)sc1C(=O)N(C)C do in these assays?
Luc counter: 3.2%; ELG1 genotoxic: 5.5%; SMN2 splice enh: 15.0%; NPC1 prom act: -3.1%; FLuc counter: inconclusive; Rab9 promoter act: -4.4%

What do the screens show for `COc1ccc(-c2cc(C(=O)N3CCCc4ccccc43)no2)cc1`?
Luc counter: -4.3%; ELG1 genotoxic: -0.4%; SMN2 splice enh: -2.7%; NPC1 prom act: inconclusive; FLuc counter: 6.01µM*; Rab9 promoter act: inconclusive

Results for O=C(Nc1ccccc1C(=O)O)c1ccc(NC(=O)C2CC2)cc1 ?
ELG1 genotoxic: -10.7%; NPC1 prom act: 0.7%; FLuc counter: -0.2%; Rab9 promoter act: 0.0%

Results for Cc1cccc(NC(=O)c2ccc(C(=O)Nc3cccc(C)c3)nc2)c1 ?
Luc counter: -2.8%; ELG1 genotoxic: -2.4%; SMN2 splice enh: -31.0%; NPC1 prom act: 10.8%; FLuc counter: -11.8%; Rab9 promoter act: 11.6%

Results for COc1ccc(C(=O)Nc2nnc(SCC(=O)NC3CCCC3)s2)c(OC)c1 ?
ELG1 genotoxic: 2.91µM*; NPC1 prom act: 0.1µM*; FLuc counter: 0.536µM*; Rab9 promoter act: 0.1µM*

What do the screens show for `CC(=O)c1ccc(NC(=O)CSc2nc(=O)n(Cc3ccncc3)c3c2CCC3)cc1`?
FLuc counter: -1.0%

Results for CC(C)CCNC(=O)/C=C/c1ccc(Br)cc1 ?
Luc counter: -0.7%; ELG1 genotoxic: 4.2%; SMN2 splice enh: -5.5%; NPC1 prom act: 0.3%; FLuc counter: 13.5µM*; Rab9 promoter act: 4.7%

What do the screens show for `COc1ccc(C(=O)COC(=O)c2cccc(-n3cnnn3)c2)c(OC)c1`?
ELG1 genotoxic: inconclusive; NPC1 prom act: 3.98µM*; FLuc counter: 10.7µM*; Rab9 promoter act: 3.55µM*

What do the screens show for `COc1cccc(NC(=O)CN(C)C(=O)c2ccc3c(c2)C(=O)N(CCC(C)C)C3=O)c1`?
ELG1 genotoxic: -4.0%; NPC1 prom act: -8.5%; FLuc counter: -2.1%; Rab9 promoter act: -9.9%

Results for CCOc1ccc(-c2cc(CCCC(=O)Nc3cc(OC)ccc3OC)no2)cc1 ?
Luc counter: -0.9%; ELG1 genotoxic: -8.8%; SMN2 splice enh: -16.8%; NPC1 prom act: -3.6%; FLuc counter: 6.01µM*; Rab9 promoter act: -4.1%

Results for O=C(NCCCc1nc2ccccc2n1Cc1ccccc1Cl)c1ccco1 ?
SMN2 splice enh: -10.7%; FLuc counter: -6.2%

What do the screens show for `Cc1ccc(/C=N/Nc2ccc(C(=O)O)cc2)o1`?
Luc counter: -16.4%; ELG1 genotoxic: inconclusive; SMN2 splice enh: 10µM*; NPC1 prom act: 0.708µM*; FLuc counter: 6.75µM*; Rab9 promoter act: 0.398µM*

How did CCC(Sc1ncnc2c1nnn2-c1ccc(F)cc1)C(=O)OC (stereo unspecified) do in these assays?
Luc counter: -2.6%; ELG1 genotoxic: inconclusive; SMN2 splice enh: 6.5%; NPC1 prom act: inconclusive; FLuc counter: 5.36µM*; Rab9 promoter act: inconclusive

Results for COc1ccc(NC(=O)COC(=O)CNC(=O)C2CCCCC2)cc1OC ?
ELG1 genotoxic: 1.2%

How did CC(SCc1cc(=O)n2c([nH]c3ccccc32)c1C#N)C(=O)O (stereo unspecified) do in these assays?
Luc counter: 9.7%; ELG1 genotoxic: -3.8%; SMN2 splice enh: -15.8%; NPC1 prom act: 4.8%; FLuc counter: inconclusive; Rab9 promoter act: -7.2%
